# Calls of active or inactive are those of the source. How the source made its calls: active means hit-call score of the fitted dose curve at least 0.9, where 1 is the maximum; inactive means score below 0.9.
# Read-out: Matrix Metallopeptidase 3 (MMP3), MMP3 (gene 4314)
# Assay: BSK_BF4T_MMP3: BioMAP Diversity Plus: BF4T Assay for Matrix Metallopeptidase 3 (MMP3) Biomarker Activity (AID 2284271)
# Settings: primary human bronchial epithelial cells with fibroblasts
# Protocol: BSK_BF4T is a cell-based, multiplexed-readout assay that uses bronchial epithelial cells and dermal fibroblasts, a human vascular primary cell, with measurements taken at 24 hours after chemical dosing in a microplate: 96-well plate.BSK_BF4T_MMP3 is an assay component measured in the BSK_BF4T assay. It measures MMP-3 antibody related to regulation of gene expression using ELISA technology.Data from the assay component BSK_BF4T_MMP3 was analyzed at the endpoint, BSK_BF4T_MMP3, in the positive analysis fitting direction relative to DMSO as the negative control and baseline of activity. Using a type of binding reporter, gain or loss-of-signal activity can be used to understand protein changes. To generalize the intended target to other relatable targets, this assay endpoint is annotated to the 'protease' intended target family, where the subfamily is 'matrix metalloproteinase'.
# The levels of cell surface (or secreted, indicated by the prefix "s") biomarker endpoints were measured by ELISA. Overt cytotoxicity to cells in confluent adherent cultures (all systems other than the BT system) was assessed by measuring total protein levels using sulforhodamine B (SRB) staining in parallel cultures at the time of biomarker measurements, indicated as SRB endpoints. For proliferation assays for adherent cell types, individual cell types are cultured at sub-confluence and relative cell numbers quantified by SRB staining at time points optimized for each system (48 h: 3C and CASM3C systems; 72 h: BT and HDF3CGF systems; 96 h: SAg system). SRB was performed by staining cells with 0.1% SRB after fixation with 10% TCA and reading wells at 560 nm.Viability and proliferation of PBMC (T cells) was quantified by Alamar Blue reduction for the SAg and BT systems. For PBMC viability (referred to as PBMC Cytotoxicity within the assay endpoint names), cells were plated (75,000/well in a 96-well plate) and then chemical samples added for 1 h before addition of activators, SEB and TSST-1 (20 ng/mL final concentration each). Cells were incubated for 90 h. Then, Alamar Blue (20 uL/well) (Invitrogen, Cat DAL1100) was added for 6 h, and the plates were read with a fluorescence microplate reader at 546/580 nm (excitation/emission). For PBMC proliferation, cells were plated and activated as above but incubated for only 16 h prior to addition of Alamar Blue. Plates were read after 6 h.
row,Compound,outcome
1,C[Si](C)(C)C(F)(F)C(F)(F)C(F)(F)F,inactive
2,OCCC(F)(F)C(F)(F)C(F)(F)C(F)(F)F,inactive
3,FC(F)(F)COC(OCC(F)(F)F)OCC(F)(F)F,inactive
4,O=C(Cl)C(F)(F)C(F)(F)C(F)(F)C(=O)Cl,inactive
5,FC(F)C(F)(F)COCC1CO1 (stereo not given),inactive
6,O=S(=O)(O)CCC(F)(F)C(F)(F)C(F)(F)C(F)(F)C(F)(F)C(F)(F)F,inactive
7,OC(O)(C(F)C(O)(O)C(F)(F)F)C(F)(F)F,inactive
8,FC(F)(F)C(F)(F)C(F)(F)C(F)(F)C(F)(F)C(F)(F)I,inactive
9,FC(F)=C(F)C(F)(F)C(F)(F)C(F)(F)C(F)(F)C(F)(F)C(F)(F)F,inactive
10,NCC(F)(F)C(F)(F)C(F)(F)C(F)(F)F,inactive

# — PubChem BioAssay (EPA / NIEHS)
